Measured values from PubChem BioAssay (NCATS).
Results filed as inconclusive are left out. Activity calls are given as the source filed them. Calls follow the shape of the dose curve; as a rule, active = well fitted inhibition curve with a large enough effect; inconclusive = small, poorly fitted or top-dose-only effect; inactive = no such curve, though single readings can be large or run the other way.

Biological target: Retinal dehydrogenase 2 (Homo sapiens) (UniProt O94788)
Experiment: qHTS for Inhibitors of the Aldehyde Dehydrogenase Family (ALDH1A2) Confirmation screens (AID 2061314); also: nearly all actives have a fitted effect of over 65% in size
Details: ALDH1A2 enzyme inhibition qHTS confirmation; series mostly up to 45.9 µM; activity, negative = inhibition: at the top concentration
% is scaled to controls: 0 for no effect and ±100 for the full control effect; potency is read from the fitted curve at half-maximal effect.

**Q.** For `CCOc1ccc(C(=O)Nc2ccc(NC(=O)c3ccccc3)cc2)cc1Br`, which “activity, negative = inhibition” value is on record?
**A.** -29.5% (inactive)

**Q.** Which “activity, negative = inhibition” value does the source give for `CC(C)CN1C(=O)CO[C@H](c2ccc(NS(=O)(=O)c3cccc(F)c3)cc2)[C@H]1CO` here?
**A.** -11.4% (inactive)

**Q.** `O=C1COc2cc([S+](=O)([O-])Nc3ccc(Cl)c(Cl)c3)c(Cl)cc2N1` was tested. Which Potency did it give?
**A.** 14.2 µM (active)

**Q.** Which “activity, negative = inhibition” value does the source give for `CC(=O)c1ccc(NC(=O)CCc2c(C)nn(-c3ccc4nnc(C)n4n3)c2C)cc1` here?
**A.** -2.27% (inactive)

**Q.** `CCOCc1cc(CN2CCN(c3cccc(C(F)(F)F)c3)CC2)c(O)c2ncccc12` was tested. Which “activity, negative = inhibition” value did it give?
**A.** -10.1% (inactive)

**Q.** With `COc1ccc(C(CNC(=O)c2cccc([N+](=O)[O-])c2)N2CCOCC2)cc1` (stereo unspecified) as the compound, how does the “activity, negative = inhibition” value read?
**A.** -16.6% (inactive)

**Q.** With `CCOc1ccccc1NC(=O)c1cnc(N2CCOCC2)c2ccccc12` as the compound, how does the “activity, negative = inhibition” value read?
**A.** -9.83% (inactive)

**Q.** For `Fc1cc(F)cc(Cc2nc3nccc(-c4cccnc4)n3n2)c1`, which “activity, negative = inhibition” value is on record?
**A.** -19.3% (inactive)

**Q.** For `CCOC(=O)c1ccccc1NC(=O)c1cnc(N2CCOCC2)c2ccccc12`, which “activity, negative = inhibition” value is on record?
**A.** 4.38% (inactive)

**Q.** `COC(=O)c1ccccc1NC(=O)CSc1nc(-c2ccccc2)cc(C(F)(F)F)n1` was tested. Which “activity, negative = inhibition” value did it give?
**A.** -10% (inactive)

**Q.** `CCN(CC)S(=O)(=O)c1ccc2c(c1)N(CC(=O)N1CCN(c3cccc(C(F)(F)F)c3)CC1)C(=O)CO2` was tested. Which “activity, negative = inhibition” value did it give?
**A.** -100% (inactive)

**Q.** How did the “activity, negative = inhibition” value turn out when `CCc1ccc(N(CC)C(=O)c2cn(C)c(=O)c3cc(OC)c(OC)cc23)cc1` was run?
**A.** -2.63% (inactive)

**Q.** For `O=C(NCC(=O)N1CCOCC1)c1ccc(-c2cnc3ccccc3c2)cc1`, which “activity, negative = inhibition” value is on record?
**A.** -4.18% (inactive)

**Q.** With `O=C(O)C1(Oc2ccc(Cl)cc2)CCN(c2cnccn2)CC1` as the compound, how does the “activity, negative = inhibition” value read?
**A.** 2.05% (inactive)

**Q.** For `Cc1cccc(C(=O)N2CCCC(N3CCN(c4cccc(C(F)(F)F)c4)CC3)C2)c1` (stereo unspecified), which “activity, negative = inhibition” value is on record?
**A.** -4.09% (inactive)

**Q.** With `O=C(NCC(=O)N1CCOCC1)c1cccc(-c2ccc(C(F)(F)F)cc2)c1` as the compound, how does the “activity, negative = inhibition” value read?
**A.** -24% (inactive)
